Each structure is given as a SMILES string. Where “and” joins values, the source holds several entries; their conditions need not be identical. Identical values can stand only once. Compounds without any hit were thinned out: in the full panel of roughly 83,000, 20% have a hit.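 The endpoint reported here, percent growth, reads 100 for growth as untreated, 0 for no net growth and -100 for all cells dead.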 A number with no mark means an inactive call. Calls of active or inactive are those of the source.

The test system of the assay is SW-620 colon. Put plainly: NCI-60 one-dose screen, 48 h (100 = growth as untreated, 0 = no growth, -100 = all killed). To be noted: 10 µM unless noted. How it is done: Growth inhibition of the SW-620 human tumor cell line is measured as a screen for anti-cancer activity. Cells are grown in 96 well plates and exposed to the test compound for 48 hours. Compounds are tested at a single concentration, which is 10^-5 M for most compounds. The reported endpoint is percent growth (GI% or GIPRCNT), where numbers from 0 - 100% represent growth inhibition, and numbers from -100% - 0 represent cell death. For example, a value of 40 represents 60% growth inhibition. A value of 0 means no net growth occurred over the course of the experiment. A value of -40 indicates 40% of cells at the beginning of the experiment died by the end of the experiment. A value of -100 means all cells are dead at the end of the experiment.
NCI-60 Human Tumor Cell Lines Screen was performed using the standard one-dose NCI protocol, which is described in more detail at https://dtp.cancer.gov/discovery_development/nci-60/default.htm.
Compounds with GIPRCNT values below 10 were considered active. Activity score was based on GIPRCNT using the following formula: […]
Score is 0 for GIPRCNT values of 100 or above, 50 for GIPRCNT values of 0, and 100 for GIPRCNT values of -100.
Take `C#Cc1cccc(Nc2nc(Cl)nc3cc(NC(=O)CF)ccc23)c1`: the growth was 35.4%.

In the case of `CCC1(CCSC#N)C(=O)NC(=O)NC1=O`, the growth was 106%. The value for `N#CCCc1ccccc1` was 102%; that for `O=C(O)c1ccccc1N(CCO)CCCl` was 107%.

As for `CCN1C(=O)CC(=O)N(CC)C1=S`, the growth was 108%. The result for `O=C1NC(=O)C(=Cc2ccccc2)C(=O)N1` reads 103% and 105%. The result for `OCCN=Cc1c[nH]c2ccccc12` reads 93.3%. The result for `Cc1cc[c-]cc1.Fc1c[c-]c(-c2ccccn2)c(F)c1.N#CCC[PH+](CCC#N)c1ccccc1.[Pt+2]` reads 6.78% (active); that for `O=S(=O)(c1ccc(O)cc1)c1ccccc1O`, 106%. For the compound `Oc1ccc(O)c(Cl)c1`, the growth was 112% and 115%. For `CCC1CCC(=O)O1` (stereo not given), the growth was 111% and 106%. Consider `COc1ccc(C(C#N)C(C)=O)cc1` (stereo not given), for which the growth was 104%. The value for `C[C@]12CC[C@H]3[C@@H](C[C@@H]4SC(Nc5ccccc5)=N[C@@]45C/C(=N/O)CC[C@]35C)[C@@H]1CCC2=O` was 34.8%; that for `O=c1[nH]c(=O)n(Cl)c(=O)n1Cl` was 105% and 110%; that for `C(=NC1CCCCC1)=NC1CCCCC1` was 106% and 88.6%. The result for `CCCCCCCCCCCCCCCC[N+](C)(C)C` reads -92.5% (active) and 8.75% (active); that for `Cc1ccc(P(=O)(O)O)cc1`, 105%; that for `Oc1ccccc1C=NCCN=Cc1ccccc1O`, 100%. Regarding `Oc1ccccc1C=NCCN=Cc1ccccc1O.[Fe]`, the growth is 66.1%.

Regarding `CCCCCCCCCCCCCCCCCCn1cc[n+](C)c1`, the growth is -45.2% (active) and -38.1% (active). The value for `CN1CCC2(CC1)C(C#N)C(=O)NC(=O)C2C#N` (stereo not given) was 108%. For `O=C1CN2CCC1CC2`, the growth is 106%. The value for `Cc1cc(N)ccc1N` was 96.6%. The result for `COC12CC3C4=CCOC5CC(=O)N6c7ccccc7C1(CCN2C4)C6C53` (stereo not given) reads 107%.

Consider `Cc1ccc(C(=O)O[C@H](C(=O)O)[C@H](OC(=O)c2ccc(C)cc2)C(=O)O)cc1`, for which the growth is 105%.

Turning to `C[C@]12CC[C@H]3[C@@H](C[C@@H]4SC(Nc5cccc(F)c5)=N[C@@]45CC(=O)CC[C@]35C)[C@@H]1CCC2=O`, the growth is 4.62% (active). The result for `O=C(O)C(F)F` reads 90.4%; that for `COC1C(O)CC(OC2CC(Oc3cc4cc5c(c(O)c4c(O)c3C)C(=O)[C@@H](OC3CC(OC4CC(OC6CC(C)(O)C(OC(C)=O)C(C)O6)C(O)C(C)O4)C(O)C(C)O3)[C@H]([C@H](OC)C(=O)[C@@H](O)[C@@H](C)O)C5)OC(C)C2OC(C)=O)OC1C` (stereo not given in full), -16.1% (active). As for `ClCc1ccc(Cl)c(Cl)c1`, the growth is 97%. The result for `Cc1nnc([S-])o1.[Au+].c1ccc([PH+](c2ccccc2)c2ccccc2)cc1` reads -11.8% (active); that for `Cc1cc(Br)c([N+](=O)[O-])cc1[N+](=O)[O-]`, 23%; that for `C[C@]12CCC(=O)C[C@@H]1CC[C@@H]1[C@@H]2CC[C@]2(C)[C@@H](OC(=O)N(CCCl)N=O)CC[C@@H]12`, 31.7%.

For the compound `S=P(SP(=S)(c1ccccc1)c1ccccc1)(c1ccccc1)c1ccccc1`, the growth is 99.3%. The result for `Clc1ccc(COC(Cn2ccnc2)c2ccc(Cl)cc2Cl)c(Cl)c1` (stereo not given) reads 58.3% and 62.2%.

As for `CNC(=O)O/N=C(\SC)C(=O)N(C)C`, the growth was 106%. The value for `OCCNC1CCCCC1` was 108%; that for `CC[C@H](C)[C@H](NC(=O)c1cnccn1)C(=O)N(C)[C@H](C[C@@H](OC(C)=O)c1nc(C(=O)N[C@@H](Cc2ccccc2)C[C@H](C)C(=O)OC)cs1)C(C)C` was 23.6%.

With `N#CCc1ccc(CC#N)cc1`, the growth was 96.7%.

Take `COc1ccc(O)c2c(=O)c3c(OC)cc4c(c3oc12)[C@@H]1C=CO[C@@H]1O4`: the growth was 64.6%.

On to `C[C@]12CC[C@H](O)C[C@@H]1CC[C@@H]1[C@@H]2CC[C@]2(C)OC(=O)CC[C@@H]12`, for which the growth was 115%.

These data come from PubChem BioAssay (NCI).
